In PubChem BioAssay (NCATS):
Several values for one entry are separate records, joined by “and”; a condition that tells them apart may be missing. Equal entries are not always repeated. Records with an inconclusive call do not appear. Entries that show only a call come without a potency. A number with no mark means an inactive call. Activity calls are given as the source filed them. Calls follow the shape of the dose curve; as a rule, active = well fitted curve in the direction sought with a large enough effect; inconclusive = small, poorly fitted or top-dose-only effect, or another doubt; inactive = no such curve, though single readings can be large; an effect the other way counts as inactive or inconclusive.

How the values were obtained:
[1] = target: Cellular tumor antigen p53 (Homo sapiens) (UniProt P04637); assay: Primary qHTS for small molecule compounds that upregulate eGFP-tagged delta133p53alpha (in N-terminal) cells. (AID 2060322); settings: NCI-H358 eGFP-delta133p53alpha fluorescence, 24 h; activation: stronger effect = higher value; also: nearly all actives have a fitted effect of over 75% in size; also: potency is read from the fitted curve at half-maximal effect
Cellular tumor antigen p53 (Homo sapiens), sequence (P04637 whole entry, looked up): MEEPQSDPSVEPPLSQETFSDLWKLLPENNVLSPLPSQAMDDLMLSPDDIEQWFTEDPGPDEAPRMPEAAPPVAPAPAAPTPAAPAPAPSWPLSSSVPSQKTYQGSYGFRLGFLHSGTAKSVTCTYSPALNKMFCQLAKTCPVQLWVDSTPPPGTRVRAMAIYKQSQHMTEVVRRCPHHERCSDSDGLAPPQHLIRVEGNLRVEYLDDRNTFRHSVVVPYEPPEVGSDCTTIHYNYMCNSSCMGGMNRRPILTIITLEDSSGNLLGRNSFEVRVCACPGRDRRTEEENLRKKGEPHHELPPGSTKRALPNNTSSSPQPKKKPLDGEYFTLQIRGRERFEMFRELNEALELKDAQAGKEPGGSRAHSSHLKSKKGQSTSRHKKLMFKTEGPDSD
Outline: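 NCI-H358 cells pre-induced 24 h with 10 ng/ml doxycycline to express N-terminal eGFP-delta133p53alpha, then dosed 24 h at 37C without doxycycline; fixed, Hoechst-stained, GFP intensity by laser scanning cytometry, normalized to DMSO (0%) and 57.5 uM 5-azacytidine (100%).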

[2] = target: Aldehyde dehydrogenase, mitochondrial (Homo sapiens) (UniProt P05091); assay: qHTS for Inhibitors of the Aldehyde Dehydrogenase Family (ALDH2) Primary screen (AID 2061308); settings: ALDH2 enzyme inhibition qHTS, 1536-well; series mostly up to 56 µM; also: nearly all actives have a fitted effect of over 55% in size
[3] = target: Retinaldehyde dehydrogenase 3 (Homo sapiens) (UniProt P47895); assay: qHTS for Inhibitors of the Aldehyde Dehydrogenase Family (ALDH1A3) Primary screen (AID 2061315); settings: ALDH inhibition qHTS; series mostly up to 56 µM
[4] = BET inhibitor-based combinations targeting novel dependencies in MECOM-rearranged (r) AML: SET-2 cell line (AID 2202231); settings: SET-2 AML cells viability, CellTiter-Glo luminescence, 48 h; viability: stronger effect = lower value, concentration not given here; also: nearly all actives have a fitted effect of over 35% in size; also: potency is read from the fitted curve at half-maximal effect
Outline: (§1)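 500 cells/well; 11-pt dose curve; 48 h, standard incubator; CellTiter-Glo luminescence after 15 min RT; DMSO/empty-well normalization; AUC plus Z-AUC (mean-centered within each line).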

[5] = BET inhibitor-based combinations targeting novel dependencies in MECOM-rearranged (r) AML: OCI-AML3 cell line (AID 2202232); settings: CellTiter-Glo luminescence, 48 h; Potency: OCI-AML3 viability; series mostly up to 46 µM; also: nearly all actives have a fitted effect of over 35% in size; also: potency is read from the fitted curve at half-maximal effect
Outline: as §1

[6] = BET inhibitor-based combinations targeting novel dependencies in MECOM-rearranged (r) AML: MV-4-11 cell line (AID 2202233); settings: MV-4-11 AML viability, CellTiter-Glo luminescence, 48 h; series mostly up to 46 µM; also: nearly all actives have a fitted effect of over 45% in size; also: potency is read from the fitted curve at half-maximal effect
Outline: (§2)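 Cells were plated at 500 per well and exposed to each drug across an 11-point dose range for 48 hr at standard incubator conditions. Viability was read by CellTiter-Glo luminescence, and activity was expressed as AUC and per-cell-line Z-transformed AUC.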

[7] = BET inhibitor-based combinations targeting novel dependencies in MECOM-rearranged (r) AML: UCSD-AML1 cell line (AID 2202235); settings: UCSD-AML1 AML cells viability, CellTiter-Glo, 48 h; series mostly up to 46 µM; also: nearly all actives have a fitted effect of over 40% in size; also: potency is read from the fitted curve at half-maximal effect
Outline: as §2

[8] = BET inhibitor-based combinations targeting novel dependencies in MECOM-rearranged (r) AML: AML-191 cell line (AID 2202236; also: nearly all actives have a fitted effect of over 35% in size; also: potency is read from the fitted curve at half-maximal effect); settings: AML-191 viability, CellTiter-Glo luminescence, 48 h; series mostly up to 46 µM
Outline: as §1

[9] = BET inhibitor-based combinations targeting novel dependencies in MECOM-rearranged (r) AML: AML-194 cell line (AID 2202237; also: nearly all actives have a fitted effect of over 40% in size; also: potency is read from the fitted curve at half-maximal effect); settings: AML-194 (MECOM-r AML) viability, CellTiter-Glo, 48 h; series mostly up to 46 µM
Outline: as §1

[10] = BET inhibitor-based combinations targeting novel dependencies in MECOM-rearranged (r) AML: HNT-34 cell line (AID 2202234); settings: HNT-34 AML viability, CellTiter-Glo luminescence, 48 h; series mostly up to 46 µM; also: nearly all actives have a fitted effect of over 35% in size; also: potency is read from the fitted curve at half-maximal effect
Outline: as §2

SMILES	activation [1]	Potency [2]	Potency [3]	viability [4]	Potency [5]	Potency [6]	Potency [7]	Potency [8]	Potency [9]	Potency [4]	Potency [10]	Potency [1]	viability (% of control) [5]
CCOC(=O)c1ccnc(CNCC(=O)N(CC)CCN(C)C)c1	8.33%	inactive	inactive	104%	inactive	inactive	inactive	inactive	inactive	–	–	–	–
COc1ccc(CCN2CCN(CCCc3ccccc3)CC2)cc1OC	20.6% and -1.43%	inactive	inactive	–	inactive	–	inactive	inactive	inactive	18.6 µM (active)	inactive	–	–
Cc1ccc2c(c1)C(=O)[C@]1(O)CCN(c3ccccc3)C1=N2	-1.14% and -10.7%	inactive	inactive	110%	18.6 µM (active)	23.5 µM (active)	inactive	23.5 µM (active)	16.6 µM (active)	–	–	–	–
CC(C)(C)C(=O)Oc1ccc2c(c1)nc(NC(=O)c1cccc([N+](=O)[O-])c1)n2CCCO	12%	inactive	inactive	111%	inactive	2.95 µM (active)	inactive	–	inactive	–	–	–	–
COc1ccc(C2(C#N)CCC(C(=O)O)CC2)cc1OC1CCCC1 (configuration not stated)	-6.96% and -15.7%	inactive	inactive	119%	inactive	–	inactive	inactive	inactive	–	inactive	–	–
CCC(C)n1ncn(-c2ccc(N3CCN(c4ccc(OC[C@H]5CO[C@](Cn6cncn6)(c6ccc(Cl)cc6Cl)O5)cc4)CC3)cc2)c1=O (some centres not stated)	10% and -7.18% and -11.6%	inactive	inactive	101%	6.45 µM (active)	–	inactive	7.23 µM (active)	inactive	–	inactive	–	–
C[C@@H]1CN(Cc2ccc(F)cc2)[C@@H](C)CN1C(=O)c1cc2c(C(=O)C(=O)N(C)C)cn(C)c2cc1Cl	10.3% and -3.57%	inactive	inactive	94.6%	inactive	–	inactive	–	inactive	–	inactive	–	–
Clc1cc2c(NC3CCCC3)nnc(-c3ccncc3)c2cc1Cl	-9%	inactive	inactive	112%	0.468 µM (active)	inactive	–	inactive	inactive	–	–	–	–
Nc1ccc(C(=O)Nc2cccc(-c3nc(N4CCOCC4)c4oc5ncccc5c4n3)c2)cn1	2.12%	inactive	inactive	–	9.34 µM (active)	–	9.34 µM (active)	9.34 µM (active)	8.33 µM (active)	16.6 µM (active)	14.8 µM (active)	–	–
CCCCc1ccc(NS(=O)(=O)c2ccc(C)c(C(=O)N3CCN(c4cccc(C)c4C)CC3)c2)cc1	-4.4%	inactive	inactive	94.4%	inactive	–	inactive	inactive	–	–	inactive	–	–
N[C@@H](Cc1cc(I)c(Oc2cc(I)c(O)c(I)c2)c(I)c1)C(=O)O	-1.69% and -8.29% and -5.67%	inactive	inactive	108%	inactive	inactive	inactive	inactive	inactive	–	–	–	–
NCCOc1cc(C(=O)Nc2cc(OCCN)c3ccccc3n2)nc(C(=O)Nc2cc(OCCN)c3ccccc3n2)c1	–	inactive	inactive	78%	inactive	16.6 µM (active)	–	inactive	–	–	–	0.193 µM (active)	–
N#CCNC(=O)c1ccc(-c2ccnc(Nc3ccc(N4CCOCC4)cc3)n2)cc1	–	inactive	inactive	–	16.6 µM (active)	–	1.48 µM (active)	4.68 µM (active)	5.25 µM (active)	4.17 µM (active)	2.95 µM (active)	8.49 µM (active)	–
CC[C@H](NC(=O)[C@H](CS(=O)(=O)CC1CC1)N[C@@H](c1ccc(F)cc1)C(F)(F)F)C(=O)C(=O)NC1CC1	21.7%	inactive	inactive	112%	inactive	–	inactive	inactive	inactive	–	inactive	–	–
CO[C@@H](C)Cn1c(=O)n(C)c2cnc3ccc(-c4cncc(C(C)(C)O)c4)cc3c21	-10.7%	inactive	inactive	–	1.18 µM (active)	–	0.263 µM (active)	0.235 µM (active)	–	0.934 µM (active)	0.372 µM (active)	–	–
COc1ncc(-c2ccc3c(Nc4cc(Oc5cc(F)cc(F)c5)cc(C(=O)O)c4)c(S(=O)(=O)NC4CC4)cnc3c2)c(OC)n1	-3.34%	inactive	inactive	110%	inactive	–	inactive	inactive	inactive	–	inactive	–	–
O=C(Cc1ccc(-c2ccc(OCCN3CCOCC3)cc2)cn1)NCc1ccccc1	20.5%	inactive	inactive	–	0.105 µM (active)	0.118 µM (active)	0.118 µM (active)	–	0.0934 µM (active)	0.166 µM (active)	–	–	–

SMILES	activation [1]	Potency [2]	Potency [3]	viability [4]	Potency [5]	Potency [6]	Potency [7]	Potency [8]	Potency [9]	Potency [4]	Potency [10]	Potency [1]	viability (% of control) [5]
CCS(=O)(=O)N1CCC([C@@H](C)n2c(C)c(C(=O)NCc3c(OC)cc(C)[nH]c3=O)c3ccccc32)CC1	7.16%	inactive	inactive	115%	5.9 µM (active)	–	inactive	inactive	inactive	–	inactive	–	–
CC1(C)CC(=O)c2c(C(F)(F)F)nn(-c3ccc(C(N)=O)c(NC4CCC(O)CC4)c3)c2C1 (configuration not stated)	11.9% and -1.67%	inactive	inactive	–	0.0742 µM (active)	–	0.105 µM (active)	–	–	0.148 µM (active)	0.0934 µM (active)	–	–
Nc1cccc(-c2cc3c(Oc4cccc(O)c4)ncnc3[nH]2)c1	-3.57%	inactive	inactive	–	13.2 µM (active)	–	8.33 µM (active)	3.32 µM (active)	5.9 µM (active)	20.9 µM (active)	0.468 µM (active)	–	–
CCCC(CCC)C(=O)Nc1ccn([C@@H]2O[C@H](CO)[C@@H](O)C2(F)F)c(=O)n1	-16.2%	inactive	inactive	–	0.934 µM (active)	–	4.17 µM (active)	2.35 µM (active)	–	3.72 µM (active)	4.68 µM (active)	–	–
CC1CCC(n2c3cnccc3c3cnc(Nc4ccc5c(n4)CCN(C(=O)CO)C5)nc32)CC1 (configuration not stated)	–	inactive	inactive	105%	–	0.152 µM (active)	–	–	1.21 µM (active)	–	–	23.9 µM (active)	86.5% [at 8.46 µM]
CC#CC(=O)N1CCC[C@H]1c1nc(-c2ccc(C(=O)Nc3ccccn3)cc2)c2c(N)nccn12	15.7%	inactive	inactive	96.5%	inactive	–	inactive	–	inactive	–	inactive	–	–
O=c1ccn([C@@H]2O[C@H](CO)[C@@H](O)[C@H]2O)c(=O)[nH]1	10.3%	inactive	inactive	115%	inactive	–	inactive	inactive	inactive	–	inactive	–	–
CCCS(=O)(=O)Nc1ccc(F)c(C(=O)c2c[nH]c3ncc(Cl)cc23)c1F	27.8% and 12.5%	inactive	inactive	–	inactive	–	inactive	–	inactive	16.6 µM (active)	11.8 µM (active)	–	–
CCNC(=O)[C@H]1O[C@@H](n2cnc3c(N)nc(NCCc4ccc(CCC(=O)O)cc4)nc32)[C@H](O)[C@@H]1O	-4.46%	inactive	inactive	115%	inactive	–	inactive	inactive	–	–	inactive	–	–
OCc1ccccc1O[C@@H]1O[C@H](CO)[C@@H](O)[C@H](O)[C@H]1O	2.68%	inactive	inactive	115%	inactive	inactive	inactive	inactive	inactive	–	–	–	–
CC1CCN(c2cc(N3CCN(C)CC3)ccc2NC(=O)c2cc(C#N)c[nH]2)CC1	4.19% and 20.5%	inactive	inactive	116%	20.9 µM (active)	–	20.9 µM (active)	20.9 µM (active)	–	–	26.3 µM (active)	–	–
O=C(Nc1ccnc(NC(=O)C2CC2)c1)c1c(Cl)cccc1Cl	–	inactive	inactive	–	7.42 µM (active)	–	3.32 µM (active)	5.25 µM (active)	7.42 µM (active)	7.42 µM (active)	4.17 µM (active)	12 µM (active)	–
CNC(=O)c1ccc2cc(C3(O)CCn4cncc43)ccc2c1 (configuration not stated)	-1.49% and -0.893%	inactive	inactive	115%	inactive	–	inactive	inactive	inactive	–	inactive	–	–
CCC(CC)CC1(C(=O)Nc2ccccc2SC(=O)C(C)C)CCCCC1	18.8%	inactive	inactive	117%	inactive	–	inactive	inactive	inactive	–	inactive	–	–
COc1ccc(-c2c(C)nn3c(NCCN4CCOCC4)cc(C)nc23)cc1OC	7%	inactive	inactive	88.4%	inactive	–	inactive	–	–	–	20.9 µM (active)	–	–
COc1ccc(Cc2ccc(NC(N)=O)cc2)cc1-c1cccc(Cl)c1	2.49%	inactive	inactive	103%	inactive	–	inactive	–	inactive	–	inactive	–	–
